The text below walks through data of PubChem BioAssay AID504582 (Broad Institute, 2011).

The campaign covered roughly 340,000 compounds. About 2,300 (0.68%) were called active. No stated cut-off is given here; in the data, active means growth rescue above about 28% (passing the limit was not always enough); inconclusive means no clear call, values can overlap the other calls. The full list was thinned out, with actives kept by preference.

The experiment can be described thus: rescue of yeast from PfHsp40 toxicity, primary screen, S. cerevisiae, ATP luminescence (AID 504582).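 Further: yeast W303a lacking pdr1 and pdr3 grown in galactose medium; growth measured after three days at 30 °C.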 Particulars: S. cerevisiae expressing PfHsp40, growth rescue, at 12.5 µM, stronger effect = higher value.
Consider `Nc1cccnc1Sc1ccccc1`, for which the growth rescue is -0.346% (inactive). On to `COc1ccc(-c2cc(C(=O)NCCCN3CCOCC3)no2)cc1`, for which the growth rescue is 0.263% (inactive). `COc1ccccc1/C=C1\SC(=O)N(CCC(=O)N(C)C2CCS(=O)(=O)C2)C1=O` (stereo not given): the growth rescue was -0.442% (inactive). Turning to `N#Cc1ccc(C(=O)OCC(=O)NC(=O)NC2CCCCC2)cc1`, the growth rescue is 0.27% (inactive). As to `Nc1cc(N)nc(SCc2ccc(Cl)cc2)n1`, the growth rescue was 0.722% (inactive). In the case of `COc1cc(C(=O)NC2CCN(C)CC2)ccc1Nc1ncc2c(n1)N(C1CCC(O)CC1)CCC(=O)N2C` (stereo not given) it was 44.4% (active); in that of `COc1cc(C(=O)OCC(=O)NC23CC4CC(CC(C4)C2)C3)cc(OC)c1OC`, 0.746% (inactive); in that of `O=C(CSc1ccc(-c2ccccn2)nn1)Nc1ccccc1`, 379% (active).

Regarding `Cn1c(C(=O)OC(C(=O)NC2CCCCC2)c2ccccn2)cc2sccc21` (stereo not given), the growth rescue was 1.92% (inactive). Consider `CCC(C)N(C)C1CCN(C(=S)Nc2ccc(OC)cc2)CC1` (stereo not given), for which the growth rescue was 0.96% (inactive). Next, `Cc1ccc(NC(=O)NC(=O)N(C2CCCCC2)S(=O)(=O)c2ccccc2)cc1`: -1.71% (inactive); `Cn1cncc1C#Cc1c(-c2ccsc2)sc2ccccc12`: 311% (active); `Cc1nn(C)cc1C(=O)Nc1ccccc1Br`: 0.045% (inactive). Take `O=C(/C=N/O)Nc1ccccc1`: the growth rescue is -1.81% (inactive).

For the molecule `CCOc1ccc(NC(=O)C2CCN(C(=O)N3CCOc4ccccc43)CC2)cc1`, the growth rescue was 2.49% (inactive). As for `Cc1ccc(SC(=O)COc2ccc(C)c(C)c2)cc1`, the growth rescue is -0.169% (inactive). In the case of `Cc1ccccc1C(=O)Nc1ccccc1NC(=O)c1ccccc1C`, the growth rescue was -1.3% (inactive).

On to `Cc1c(C(=O)Nc2ccccn2)oc2ccc(Br)cc12`, for which the growth rescue was -0.794% (inactive). Take `Cc1ccc2nc(C)c3c(c2c1)N(c1ccccc1)CC3`: the growth rescue was -0.127% (inactive).

As for `CCCCC(=O)NC(c1ccc(OC)c(OC)c1)c1ccc2cccnc2c1O` (stereo not given), the growth rescue is 222% (active). For the molecule `O=S(=O)(NCc1ccccc1)c1ccc(S(=O)(=O)N2CCCC2)cc1`, the growth rescue was 0.759% (inactive). Consider `CC(=O)Nc1ccccc1NC(=O)c1cc(C)cc(C)c1`, for which the growth rescue is 51.5% (active). Next, `COCCCNS(=O)(=O)c1cccc(S(=O)(=O)c2cccc(S(=O)(=O)NCCCOC)c2)c1`: -1.18% (inactive); `COc1cc(C)c(C)cc1S(=O)(=O)N1CCCc2ccccc21`: -0.881% (inactive); `CC(C)N(C(=O)CSc1nnc(NC2CC2)s1)c1ccccc1`: 0.892% (inactive).
